For 36 compounds, Potency results are on record in PubChem BioAssay AID624331 (National Center for Advancing Translational Sciences (NCATS), 2012).

Records with an inconclusive call do not appear. Where a call stands in place of a potency, no number is given. The source made the active and inactive calls. Calls come from the whole dose curve; as a rule, active = well fitted activation curve with a large enough effect; inconclusive = small, poorly fitted or top-dose-only effect; inactive = no such curve, though single readings can be large or run the other way.

The experiment can be described thus: qHTS assay for re-activators of p53 using a Luc reporter: Hit Validation with no p53 Expressed. As to conditions: p53-null cells, luciferase reporter counter-screen; series mostly up to 46.1 µM. In outline:
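Without p53 expression, cells (1000/well, Opti-MEM + 10% FBS) were exposed 24 h at 37 deg C to compounds in a 1:5 series from 10 mM stock (top 46.1 µM in well). Luminescent signal read 10 min after Amplite addition; actives flag unspecific activation.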
Potency is the fitted concentration of half-maximal effect.

In the case of `Cc1ccc(NC(=O)c2ccc3nc[nH]c3c2)cc1C`, the Potency entry was “inactive”. Regarding `O=C(CNc1ccccc1)N/N=C/c1c[nH]c2ccccc12`, the Potency result is “inactive”. The same measure for `O=C(Nc1ccc(N2CCCCCC2)cc1)c1ccc[nH]1`: 1840 nM (active); for `COc1ccc(-c2cc(C(F)(F)F)nc(-n3ccnc3C)n2)cc1`: “inactive”; for `CCn1c(C)nc2cc(C(=O)NNC(=O)c3ccc(C)cc3)ccc21`: “inactive”.

As to `Oc1ccccc1-c1cc(-c2ccc3c(c2)OCCO3)n[nH]1`, the Potency result is “inactive”. Take `CC(C)/C=C1\CC/C(=C\c2ccc(N(C)C)cc2)C1=O`: the Potency entry was “inactive”. In the case of `O=C(NNc1c2ccccc2nc2ccccc12)c1ccc(O)cc1` it was “inactive”; in that of `O=C(NCCC1=CCCCC1)c1ccc([N+](=O)[O-])cc1`, “inactive”; in that of `COc1ccc(N2CCN(C(=O)COC(=O)c3ccc(OC(F)F)cc3)CC2)cc1`, “inactive”. As to `Clc1cccc(N/N=C(\Cc2nc3ccccc3[nH]2)c2ccccc2)c1`, the Potency entry was “inactive”. In the case of `O=C(Cc1ccccc1)Nc1ccc(NC(=O)c2cccnc2)cc1` it was “inactive”; in that of `CCCCOC(=O)c1ccc(NC(=O)CSc2nncn2C)cc1`, “inactive”.

Consider `CCOC(=S)SCC(=O)Nc1nc(-c2ccc(Br)cc2)cs1`, for which the Potency result was “inactive”. Consider `C=Cc1ccc(Cn2c(=O)n(CCCOC)c(=O)c3sccc32)cc1`, for which the Potency entry is “inactive”. The same measure for `O=C(Nc1ncc(Cc2ccccc2)s1)c1cccs1`: “inactive”; for `N#CC(c1ccccc1)C1CCN(Cc2ccccc2)CC1` (stereo unspecified): “inactive”; for `N#Cc1nc(COc2ccccc2)oc1N1CCOCC1`: “inactive”.

For the compound `COc1cc(/C=N/Nc2nc3ccccc3s2)ccc1OC(=O)c1ccccc1F`, the Potency entry is “inactive”. The same measure for `O=C(NC(=S)Nc1cccc(O)c1)C1CCCCC1`: “inactive”; for `CN1CCN(C(=O)c2cc3ccccc3cc2O)CC1`: “inactive”; for `ON=C1c2cc(OCCN3CCCCC3)ccc2-c2ccc(OCCN3CCCCC3)cc21`: “inactive”. In the case of `CCOc1ccc(S(=O)(=O)c2c(C(=O)c3ccc(C)cc3)cnc3cc4c(cc23)OCCO4)cc1` it was “inactive”. The same measure for `COc1ccc(CCC(C)NCC(C)c2ccccc2)cc1` (stereo unspecified): “inactive”; for `Nc1c(C(=O)CSc2nc3ccccc3o2)c(=O)[nH]c(=O)n1C1CC1`: “inactive”; for `COc1ccc(-c2nsc3c(N4CCCC4)ncnc23)cc1`: “inactive”.

`O=C(c1ccc(N2CCN(S(=O)(=O)c3ccccc3)CC2)c([N+](=O)[O-])c1)N1CCOCC1`: the Potency result was “inactive”.

Turning to `N=C1C(c2nc3ccccc3s2)=C(O)CN1Cc1ccccc1`, the Potency entry was “inactive”. In the case of `Cc1cccc(-n2c(O)c(C=Nc3ccccc3N)c(=O)[nH]c2=O)c1` it was “inactive”; in that of `O=C(CCN1C(=O)NC2(CCCC2)C1=O)Nc1ccc(-c2nc3ccccc3s2)cc1`, 2310 nM (active); in that of `O=C(COC(=O)C12CC3CC(CC(O)(C3)C1)C2)Nc1ccc(Br)cc1F`, “inactive”. The same measure for `O=C(c1cccc(Br)c1)c1coc2ccc(O)cc12`: “inactive”. Turning to `Cc1ccccc1-c1noc(N)c1C#N`, the Potency result is “inactive”. As to `Fc1cccc(NCc2cn3ccccc3n2)c1`, the Potency result is “inactive”. In the case of `CCOc1ccc(NC(=O)/C=C/c2ccccc2)c([N+](=O)[O-])c1` it was “inactive”; in that of `O=C(NNC(=O)c1cc(-c2ccccc2)nn1-c1ccccc1)c1ccccc1`, “inactive”.
